Six1-Eya2 blk: blocks human Six1 binding to Eya2 | AlphaScreen GST-Six1/His-Eya2 binding, biochemical; active compounds read low | activity change, % (concentration not given with the values) | 360,000 compounds, 0.56% hits | AID 651725
Target sequence (O00167 whole entry, looked up): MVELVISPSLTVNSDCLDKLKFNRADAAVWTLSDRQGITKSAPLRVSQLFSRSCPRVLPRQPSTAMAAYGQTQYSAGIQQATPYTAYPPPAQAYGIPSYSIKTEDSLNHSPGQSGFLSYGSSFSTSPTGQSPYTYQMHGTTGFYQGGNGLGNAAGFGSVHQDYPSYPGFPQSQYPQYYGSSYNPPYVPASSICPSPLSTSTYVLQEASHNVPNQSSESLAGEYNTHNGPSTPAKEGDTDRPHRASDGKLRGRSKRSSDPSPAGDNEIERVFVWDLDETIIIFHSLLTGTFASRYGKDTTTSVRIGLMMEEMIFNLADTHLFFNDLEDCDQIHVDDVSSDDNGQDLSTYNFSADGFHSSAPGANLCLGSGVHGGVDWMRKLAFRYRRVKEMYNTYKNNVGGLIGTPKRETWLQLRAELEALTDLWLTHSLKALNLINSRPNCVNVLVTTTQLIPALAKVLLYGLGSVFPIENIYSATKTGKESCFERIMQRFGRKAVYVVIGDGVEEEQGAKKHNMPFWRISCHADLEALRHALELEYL
Target sequence (Q15475 whole entry, looked up): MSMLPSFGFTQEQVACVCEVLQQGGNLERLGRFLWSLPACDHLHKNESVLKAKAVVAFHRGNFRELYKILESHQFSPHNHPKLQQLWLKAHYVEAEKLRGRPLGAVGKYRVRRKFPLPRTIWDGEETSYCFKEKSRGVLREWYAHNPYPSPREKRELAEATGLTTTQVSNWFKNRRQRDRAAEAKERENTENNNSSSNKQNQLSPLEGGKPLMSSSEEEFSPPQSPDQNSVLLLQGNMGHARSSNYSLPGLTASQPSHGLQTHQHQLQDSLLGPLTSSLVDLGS
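Six1/Eya2 binding was read as AlphaScreen signal after compounds were pinned into GST-Six1 plus His-tagged Eya2 (5X stock 250/500 nM) in pH 8.0 Tris/NaCl/TCEP buffer, beads added, then incubated 1 h, 37 C, dark.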
pAkt inh: blocks phosphorylation of Akt; Neuro2A IGF-stimulated pAkt S473 HTRF, 20 min; active compounds read low; activity change, % for hits at 50 µM; 360,000 compounds, 0.32% hits; in the data active means activity change below about -80%; inconclusive means mostly about -51% to -80%
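Neuro2A cells (4,500/well, DMEM with 0.5% FBS) were treated with compound at a single 50 µM final concentration, stimulated with 6 nM IGF for 20 min at 37 °C, and lysed. Phospho-Akt Ser473 was read by HTRF as 665/615 ratio ×10^4.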
CtBP-E1A blk: inhibitors of CtBP/E1A interaction; 340,000 compounds, 0.49% hits; AlphaScreen GST-E1A/His-CtBP binding, 1536-well; active compounds read low; AID 651724; activity change, % (concentration not given with the values)
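In 5 uL wells, 23 nL compound meets equimolar GST-E1A and His-CtBP (5X stock 125 nM each) for 2 h, 37 °C. Beads (5X, 50 ug/mL) then 1 h, 37 °C, dark.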
CCT modulator: cytosolic chaperonin activity modulation; purified chaperonin ATPase assay, HTRF ADP detection, 30 min; activity change, % (test concentration not listed), hits read low; 360,000 compounds, 0.3% hits; in the data active means activity change below about -30%
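First, chaperonin was dispensed at 40 nM or 20 nM final depending on batch activity. Next, compounds were pinned at 76 uM and ATP added at 10 uM. After 30 min at 37 °C, ADP detection reagents ran 30 min at ambient temperature.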
Numbers without * were called inactive; i = inactive; u = inconclusive; x = not tested or not shown. Only some compounds are listed: those with a hit (about 1.3% of all), similar ones and a draw of the others. Unless noted, no stated cut-off is given here; in the data, active means activity change below about -65%; inconclusive means mostly about -30% to -63%; inactive means weaker than that. On the % scale 0 is the no-effect control and ±100 the full control effect.

SMILES	Six1-Eya2 blk	pAkt inh	CtBP-E1A blk	CCT modulator
NC(=O)NC(=O)CC1S/C(=N/N=C2\CSC(=O)N2)NC1=O (stereo not given)	-90*	i	-93*	0
CC(=O)Nc1ccc(O)cc1[N+](=O)[O-]	5	i	14	-1
COCCn1c(Br)nc2c1c(=O)n(C)c(=O)n2C	-23	i	0	-42*
COCCCn1cc(CN2CC(N3CCSCC3)CS2(=O)=O)nn1 (stereo not given)	12	i	-13	0
Cc1nc2[nH]c(=S)[nH]c(=O)c2nc1C	-12	i	-2	-3
Cc1cccc(N(CC(N)=O)C2SC(=O)NC2=O)c1 (stereo not given)	4	-106%*	3	-5
Cc1ccc(CN2C(=O)CCC2C(=O)NC(C)C)cc1 (stereo not given)	10	-118%*	1	1
CCOc1ccc(C2C(C#N)=C(N)SC(N)=C2C#N)c(OCC)c1	0	-85%*	-7	-11
Cc1cc(Cl)ccc1OCC(=O)NNC(=O)c1ccco1	-15	i	0	-39*
CC(=O)Nc1ccc(S(=O)(=O)NCCc2cn3nc(C)c(C)nc3n2)cc1	-6	x	x	-79*
Cc1nnsc1C(=O)N/N=C/c1ccccc1	7	i	-2	0
O=C1CCCN1CCCNc1ncnc2c1cnn2-c1ccc(Cl)cc1	-10	i	0	-4
CC(=O)NCCC(=O)Nc1cc(S(=O)(=O)N2CCOCC2)ccc1Oc1ccc(F)cc1	8	i	3	0
O=C(N/N=C/c1cc(Cl)cc([N+](=O)[O-])c1O)c1cccc(S(=O)(=O)N2CCOCC2)c1	-91*	i	-87*	-1
CCS(=O)(=O)c1ccc(OC)c(N=Nc2ccc(O)c3ncccc23)c1	-92*	i	-96*	1
COc1cc(/C=C2\C(C)=C(C#N)c3nc(N)c(C#N)c(C)c32)ccc1OCC(=O)O	-73*	i	-18	-2
CC(C)(C)OC(=O)C[C@H]1C/C=C\C[C@H](CC(=O)N[C@H](CO)Cc2ccccc2)C(=O)N[C@H](Cc2ccccc2)COC1=O	-1	i	4	1
O=C(Nc1ccccc1)c1ccc(NC(=O)C2CC2)cc1	0	i	2	-1
O=C(COc1cccc(Cl)c1)Nc1cc(S(=O)(=O)N2CCOCC2)ccc1N1CCOCC1	-3	i	x	-1
Cc1cccc(-n2ncc3c(NCCCN4CCCC4=O)ncnc32)c1	-11	-106%*	-9	1
COc1cccc(/C=N/NC(=O)c2nc(-c3ccccc3)cc(-c3ccccc3)n2)c1O	-3	i	-6	-2
Cc1c(O)ccc(/C=N/Nc2nc(-c3cccnc3)nc3ccccc23)c1O	-68*	i	x	-1
COC(=O)c1ccc(NS(=O)(=O)c2cc3c4c(c2)CCN4C(=O)CC3)cc1	-3	i	2	-1
CC(C)CNC(=O)C1CCN(S(=O)(=O)c2ccc3c(c2)OCCO3)CC1	-8	i	6	0
C[C@H](NC(=O)c1ccco1)C(=O)Nc1nnc(SCc2ccccc2)s1	2	i	8	0
SMILES	Six1-Eya2 blk	pAkt inh	CtBP-E1A blk	CCT modulator
CCOc1ccc(N2C(=O)CC(NC3CCN(C(=O)c4ccc(F)cc4)CC3)C2=O)cc1 (stereo not given)	0	i	-1	-6
C(=N\Nc1nc2ccccc2[nH]1)/c1cccc2cccnc12	-84*	i	x	3
Cc1ccn(CC(=O)N/N=C/c2cc([N+](=O)[O-])ccc2O)n1	-90*	i	-93*	-20
CN(C)c1cc2c(c(N(C)C)c1)C(=O)c1ccccc1C2=O	-81*	i	-81*	-2
O=C(O)CSc1nnc(CNc2ccc(Cl)cc2)n1Cc1ccccc1	-2	-113%*	-1	-2
COc1ccc(O)c(/C=N/NC(=S)Nc2cccnc2)c1	-90*	i	x	-3
CCC(C)c1c(N)n(S(=O)(=O)c2ccc(C)cc2)oc1=O (stereo not given)	-77*	i	u	-1
Cc1ccc(NC(=S)N2CCCC(c3nc4ccccc4[nH]3)C2)cc1 (stereo not given)	-1	i	x	-2
Cc1c(Cl)cnc(NC(=O)COC(=O)c2nn(C)c(=O)c3ccccc23)c1Cl	-2	i	-12	0
CC(C)C(NC(=O)c1c(F)cccc1F)C(=O)NCc1ccc(S(=O)(=O)N2CCOCC2)cc1 (stereo not given)	1	i	x	0
COc1ccc(O)c(/C=C(\C#N)C(=O)Nc2ccccn2)c1	8	i	-3	-3
COc1ccccc1-c1cc(NC=O)c2ncc(-c3cccc(C(F)(F)F)c3)n2c1	-1	i	2	0
COC(=O)CCCn1cc(CN2CC(N3CCCCC3)CS2(=O)=O)nn1 (stereo not given)	-3	i	0	1
Cc1coc(C)c1C(=O)CC1(O)C(=O)N(Cc2ccccc2)c2ccccc21 (stereo not given)	-14	-95%*	-9	-2
COc1ccc(/C=N/NC(=O)c2cc(-c3ccc(C)cc3C)nc3ccccc23)cc1COC(C)=O	0	-89%*	8	1
O=C(c1ccc2snnc2c1)N1CCCCC1	1	i	0	-2
O=C(N/N=C/c1cc(Cl)cc([N+](=O)[O-])c1O)c1ccccc1NS(=O)(=O)c1cccs1	-77*	i	-1	1
Cc1cc(C)c(C#N)c(SCCS(=O)(=O)c2ccc(Cl)cc2)n1	17	i	17	1
COc1ccc(-c2[nH]nc3nc(N4CCN(C(=O)c5ccoc5)CC4)cc(C(F)(F)F)c23)cc1	17	i	6	-40*
COc1ccc(S(=O)(=O)N(C)CC(=O)NCCCn2ccnc2)cc1Cl	2	i	7	1
Cc1cc(C(=O)N2CCCC(Nc3ccc(F)cc3)C2)n(C)n1 (stereo not given)	4	i	6	-1
CC/C(=N\Nc1ccc([N+](=O)[O-])cc1[N+](=O)[O-])c1ccc(O)cc1	-29	i	x	0
O=S(=O)(NCC1OCCc2ccccc21)c1ccc(S(=O)(=O)N2CCOCC2)cc1 (stereo not given)	-2	i	-2	-52*
COC(=O)C1=C(C)C(c2ccc(OC)cc2OC)NC(=O)N1 (stereo not given)	3	-117%*	5	0
O=C(N/N=C/c1cc(Br)cc(Cl)c1O)c1ccc2c(c1)OCO2	-81*	i	-83*	-1
SMILES	Six1-Eya2 blk	pAkt inh	CtBP-E1A blk	CCT modulator
CC(=O)c1c(C)[nH]c(C(=O)CSc2nc3ccccc3n2C)c1C	-2	-85%*	-3	1
Cc1cc(C)c(C)c(S(=O)(=O)Nc2cccc(S(=O)(=O)Nc3ccccc3C(=O)O)c2)c1C	138	i	-10	1
COC(=O)C1=C/C=C\CN(C(c2ccccc2)c2ccccc2)/C=C\1C(=O)OC	-19	i	1	1
COc1ccc(NC(=O)CSc2ncnc3c2cnn3CCc2ccccc2)cc1	3	-132%*	2	-4
C=CCNC(=S)N1CCN(c2ncc(C(F)(F)F)cc2Cl)CC1	7	i	-2	0
CC(=O)Nc1ccc(NC(=O)CSc2ccc3nnc(CCNS(=O)(=O)c4ccc(C)cc4)n3n2)cc1	0	i	0	-2

Screening results deposited in PubChem by National Center for Advancing Translational Sciences (NCATS).
